Experimental data: the supplement of paper PMC11001985
Unmarked numbers belong to inactive results.

Compound: C#CCNC(=O)CCSSCCC(=O)NCCc1ccc(C=O)c(C=O)c1
Assay: lysine labeling ratio R10:1 (500 µM / 50 µM probe), SILAC-ABPP in living cells; higher = lower intrinsic lysine reactivity toward the probe, active = 2 or less
Settings: HeLa; probe concentrations 500 vs 50 µM
In short: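 R, given per lysine, is the filtered median high-probe/low-probe MS1 peptide ratio, with the median then taken across forward and reverse replicates. Cells were living SILAC light and heavy HeLa cells in PBS at room temperature, labelled with 50 µM or 500 µM of an alkyne-tagged, disulfide-linked lysine probe. The ceiling applied is 20.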

UniProt P16615, sequence (P16615 whole entry): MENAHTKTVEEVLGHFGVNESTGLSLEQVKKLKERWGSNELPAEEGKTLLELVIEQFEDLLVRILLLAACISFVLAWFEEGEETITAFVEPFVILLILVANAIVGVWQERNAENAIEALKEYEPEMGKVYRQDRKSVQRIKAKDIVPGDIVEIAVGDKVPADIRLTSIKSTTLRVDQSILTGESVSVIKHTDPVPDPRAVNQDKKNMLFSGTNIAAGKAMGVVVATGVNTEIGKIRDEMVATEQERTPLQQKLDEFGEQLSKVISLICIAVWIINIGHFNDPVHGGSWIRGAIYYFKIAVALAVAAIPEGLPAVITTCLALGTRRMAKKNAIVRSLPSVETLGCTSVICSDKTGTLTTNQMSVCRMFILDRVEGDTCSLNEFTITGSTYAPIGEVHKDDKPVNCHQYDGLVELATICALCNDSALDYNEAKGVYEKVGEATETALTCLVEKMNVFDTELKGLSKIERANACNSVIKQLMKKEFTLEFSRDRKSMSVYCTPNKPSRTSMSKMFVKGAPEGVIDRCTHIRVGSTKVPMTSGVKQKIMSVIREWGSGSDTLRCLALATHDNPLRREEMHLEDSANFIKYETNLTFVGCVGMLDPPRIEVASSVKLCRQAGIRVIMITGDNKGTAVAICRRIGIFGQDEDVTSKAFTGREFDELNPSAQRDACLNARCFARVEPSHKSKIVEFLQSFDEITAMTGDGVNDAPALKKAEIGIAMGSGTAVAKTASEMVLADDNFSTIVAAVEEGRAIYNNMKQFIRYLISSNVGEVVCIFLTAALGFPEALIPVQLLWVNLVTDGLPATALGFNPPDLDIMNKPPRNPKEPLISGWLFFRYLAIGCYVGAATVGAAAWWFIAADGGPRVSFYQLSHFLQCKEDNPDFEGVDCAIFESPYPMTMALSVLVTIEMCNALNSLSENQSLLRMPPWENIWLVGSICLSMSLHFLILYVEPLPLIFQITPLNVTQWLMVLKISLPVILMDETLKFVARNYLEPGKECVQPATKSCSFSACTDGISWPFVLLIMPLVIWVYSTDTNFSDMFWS
UniProt P08069, sequence (P08069 whole entry, looked up): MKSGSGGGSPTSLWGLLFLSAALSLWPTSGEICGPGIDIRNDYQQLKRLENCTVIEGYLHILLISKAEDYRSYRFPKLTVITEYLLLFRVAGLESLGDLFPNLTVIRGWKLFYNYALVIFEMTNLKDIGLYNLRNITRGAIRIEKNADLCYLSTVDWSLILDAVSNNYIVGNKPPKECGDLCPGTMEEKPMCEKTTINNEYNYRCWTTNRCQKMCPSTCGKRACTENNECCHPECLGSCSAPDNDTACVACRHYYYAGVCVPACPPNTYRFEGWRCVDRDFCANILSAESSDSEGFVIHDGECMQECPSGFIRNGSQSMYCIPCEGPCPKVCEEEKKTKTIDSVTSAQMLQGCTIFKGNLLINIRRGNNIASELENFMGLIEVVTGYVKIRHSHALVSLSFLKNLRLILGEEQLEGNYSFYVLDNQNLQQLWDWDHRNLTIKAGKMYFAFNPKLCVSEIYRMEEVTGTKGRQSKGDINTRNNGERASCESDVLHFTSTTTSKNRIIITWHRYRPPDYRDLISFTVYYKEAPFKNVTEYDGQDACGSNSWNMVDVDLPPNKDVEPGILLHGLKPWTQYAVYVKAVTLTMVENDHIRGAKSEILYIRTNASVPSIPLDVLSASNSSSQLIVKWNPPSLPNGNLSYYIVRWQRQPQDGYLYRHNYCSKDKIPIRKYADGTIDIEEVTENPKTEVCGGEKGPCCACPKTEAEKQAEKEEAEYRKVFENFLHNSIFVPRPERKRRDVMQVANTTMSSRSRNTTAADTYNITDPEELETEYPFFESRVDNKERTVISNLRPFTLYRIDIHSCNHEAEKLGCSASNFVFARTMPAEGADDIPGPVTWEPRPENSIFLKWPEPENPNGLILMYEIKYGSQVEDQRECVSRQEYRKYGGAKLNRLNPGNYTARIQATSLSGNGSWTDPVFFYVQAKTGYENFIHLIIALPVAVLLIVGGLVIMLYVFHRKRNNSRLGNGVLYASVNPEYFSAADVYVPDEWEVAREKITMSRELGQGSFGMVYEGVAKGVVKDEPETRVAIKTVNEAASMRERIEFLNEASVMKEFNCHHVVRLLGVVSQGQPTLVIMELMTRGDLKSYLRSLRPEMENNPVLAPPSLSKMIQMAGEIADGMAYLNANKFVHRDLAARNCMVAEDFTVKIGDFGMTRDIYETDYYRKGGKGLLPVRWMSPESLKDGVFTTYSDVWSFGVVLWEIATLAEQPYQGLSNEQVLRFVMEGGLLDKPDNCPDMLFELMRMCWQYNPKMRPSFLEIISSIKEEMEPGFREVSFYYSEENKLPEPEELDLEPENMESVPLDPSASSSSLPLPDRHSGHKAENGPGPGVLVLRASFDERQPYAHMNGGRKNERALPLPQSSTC
UniProt Q13200, sequence (Q13200 whole entry): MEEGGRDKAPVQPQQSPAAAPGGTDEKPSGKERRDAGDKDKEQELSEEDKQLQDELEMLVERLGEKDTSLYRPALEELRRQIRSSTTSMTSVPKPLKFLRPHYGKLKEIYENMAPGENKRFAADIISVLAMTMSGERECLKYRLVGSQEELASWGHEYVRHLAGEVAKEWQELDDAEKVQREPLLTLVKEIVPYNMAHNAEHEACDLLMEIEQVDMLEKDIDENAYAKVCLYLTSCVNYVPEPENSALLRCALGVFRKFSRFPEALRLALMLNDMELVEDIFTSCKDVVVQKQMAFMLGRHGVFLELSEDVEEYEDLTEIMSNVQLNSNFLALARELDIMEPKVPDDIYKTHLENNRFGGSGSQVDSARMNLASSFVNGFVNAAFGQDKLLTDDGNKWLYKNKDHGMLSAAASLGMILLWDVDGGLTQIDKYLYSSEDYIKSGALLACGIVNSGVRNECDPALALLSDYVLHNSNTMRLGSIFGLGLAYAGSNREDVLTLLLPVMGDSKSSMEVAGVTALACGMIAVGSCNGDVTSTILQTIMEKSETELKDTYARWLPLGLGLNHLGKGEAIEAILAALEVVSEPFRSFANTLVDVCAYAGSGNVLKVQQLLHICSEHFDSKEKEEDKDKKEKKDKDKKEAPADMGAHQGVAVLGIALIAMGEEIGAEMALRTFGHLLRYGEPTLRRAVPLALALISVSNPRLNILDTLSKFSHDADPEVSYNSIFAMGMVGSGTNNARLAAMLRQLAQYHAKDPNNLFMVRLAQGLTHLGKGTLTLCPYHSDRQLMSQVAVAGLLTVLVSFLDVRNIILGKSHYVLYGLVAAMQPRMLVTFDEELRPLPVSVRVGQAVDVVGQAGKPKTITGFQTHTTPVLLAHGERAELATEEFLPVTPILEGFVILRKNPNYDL
UniProt Q71U36, sequence (Q71U36 whole entry): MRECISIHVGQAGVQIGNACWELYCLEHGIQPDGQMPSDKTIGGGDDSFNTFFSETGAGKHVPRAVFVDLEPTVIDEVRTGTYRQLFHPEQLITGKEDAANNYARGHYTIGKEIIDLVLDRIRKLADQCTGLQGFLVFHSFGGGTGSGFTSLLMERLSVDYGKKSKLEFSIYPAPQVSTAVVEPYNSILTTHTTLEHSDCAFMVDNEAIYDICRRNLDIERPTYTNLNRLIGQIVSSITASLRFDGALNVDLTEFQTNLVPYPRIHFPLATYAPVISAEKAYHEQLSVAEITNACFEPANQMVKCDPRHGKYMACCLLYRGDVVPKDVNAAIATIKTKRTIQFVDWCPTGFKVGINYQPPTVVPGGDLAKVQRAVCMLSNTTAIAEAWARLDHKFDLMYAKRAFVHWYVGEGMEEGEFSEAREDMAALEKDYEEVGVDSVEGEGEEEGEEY
UniProt P26639, sequence (P26639 whole entry): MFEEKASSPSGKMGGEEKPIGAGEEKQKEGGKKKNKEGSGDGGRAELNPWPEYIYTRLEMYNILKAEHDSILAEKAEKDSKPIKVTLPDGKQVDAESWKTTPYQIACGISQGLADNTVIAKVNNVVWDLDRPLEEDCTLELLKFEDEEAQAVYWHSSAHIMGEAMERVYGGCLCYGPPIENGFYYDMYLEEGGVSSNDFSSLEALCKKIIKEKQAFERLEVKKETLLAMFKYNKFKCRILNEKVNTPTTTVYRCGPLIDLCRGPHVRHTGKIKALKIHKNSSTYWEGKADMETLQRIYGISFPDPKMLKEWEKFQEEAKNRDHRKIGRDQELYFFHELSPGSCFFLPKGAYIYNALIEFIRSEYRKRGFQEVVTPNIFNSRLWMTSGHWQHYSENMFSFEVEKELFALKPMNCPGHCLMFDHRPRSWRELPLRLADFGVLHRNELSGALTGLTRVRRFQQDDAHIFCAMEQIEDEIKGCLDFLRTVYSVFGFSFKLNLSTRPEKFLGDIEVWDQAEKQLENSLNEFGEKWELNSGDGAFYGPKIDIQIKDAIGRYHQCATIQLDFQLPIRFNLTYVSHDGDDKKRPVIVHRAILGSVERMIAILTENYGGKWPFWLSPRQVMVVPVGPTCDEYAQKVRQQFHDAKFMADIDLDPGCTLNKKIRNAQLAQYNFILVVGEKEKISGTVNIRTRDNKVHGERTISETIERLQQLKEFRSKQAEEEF
UniProt P06733, sequence (P06733 whole entry): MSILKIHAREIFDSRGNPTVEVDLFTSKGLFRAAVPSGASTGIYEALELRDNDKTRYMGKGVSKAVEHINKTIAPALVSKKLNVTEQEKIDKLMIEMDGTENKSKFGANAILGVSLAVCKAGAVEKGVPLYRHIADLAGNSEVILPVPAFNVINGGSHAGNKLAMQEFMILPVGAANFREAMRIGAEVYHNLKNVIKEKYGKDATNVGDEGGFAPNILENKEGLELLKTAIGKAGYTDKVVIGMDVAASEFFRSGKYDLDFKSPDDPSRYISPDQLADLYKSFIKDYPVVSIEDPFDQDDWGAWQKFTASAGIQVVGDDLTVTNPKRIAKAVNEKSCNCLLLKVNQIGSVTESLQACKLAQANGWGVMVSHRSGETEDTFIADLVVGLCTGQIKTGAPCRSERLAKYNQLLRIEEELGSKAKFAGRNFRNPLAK

| Target | lysine labeling ratio R10:1 |
| --- | --- |
| FASN (lysine site: K1704) (UniProt P49327) | 2.46 |
| ULBP2 (lysine site: K116) (UniProt Q9BZM5) | 5.14 |
| PSMD2 (lysine site: K551) (UniProt Q13200) | 2.34 |
| UniProt Q15149 (lysine site: K932) | 6.51 |
| UniProt P26639 (lysine site: K549) | 0.996 (active) |
| ENO1 (lysine site: K406) (UniProt P06733) | 10 |
| DDX3X (lysine site: K81) (UniProt O00571) | 2.77 |
| VIM (lysine site: K373) (UniProt P08670) | 7.19 |
| LMO7 (lysine site: K1405) (UniProt Q8WWI1) | 1.4 (active) |
| IGF1R (lysine site: K474) (UniProt P08069) | 3.24 |
| UniProt Q9UHN6 (lysine site: K1220) | 2.87 |
| PTPRM (lysine site: K234) (UniProt P28827) | 1.53 (active) |
| SPTAN1 (lysine site: K803) (UniProt Q13813) | 1.86 (active) |
| ATP2A2 (lysine site: K757) (UniProt P16615) | 1.36 (active) |
| TUBA1A (lysine site: K338) (UniProt Q71U36) | 2 (active) |
| UniProt P83881 (lysine site: K38) | 1.61 (active) |
| EPRS (lysine site: K360) (UniProt P07814) | 1.77 (active) |
